Measurements as given in PubChem BioAssay AID2314 (National Center for Advancing Translational Sciences (NCATS), 2010).
Hit rate of the full screen: of about 300,000 compounds, about 37,000 (12%) were called active. The sample holds actives, similar compounds and a random draw of the others, so the mix is not that of the screen. Cut-off read from the data, not from the text of the source: active = max response mostly above about 13% (no sharp cut-off); inactive = mostly below about 14%.

assay: Cycloheximide Counterscreen for Small Molecule Inhibitors of Shiga Toxin; settings: cell reporter, cycloheximide protein synthesis inhibition counterscreen; hits give high values; note: read at 38.3 µM for the half of the compounds with a filed dose; 0% is about no effect

SMILES	max response
CCOc1cc(-c2noc(CCC(=O)N3CCOCC3)n2)ccc1OC	-0.629% (inactive)
CC(C)CNc1ncnc2c1cnn2Cc1ccc(Cl)cc1	-1.18% (inactive)
O=C1c2ccccc2C(=O)N1CCC(c1ccccc1)c1ccco1 (centres undefined)	24.4% (active)
COc1ccc2[nH]cc(/C=C(/C#N)S(=O)(=O)c3ccccc3)c2c1	-3.42% (inactive)
COc1ccc(NC(=S)NC2CCS(=O)(=O)C2)cc1 (centres undefined)	-3.34% (inactive)
CC(=O)NCC(=O)N1CCC(n2nccc2NC(=O)CCCc2ccccc2)CC1	26.3% (active)
O=C(COC(=O)c1ccccc1)Nc1ccccc1Sc1ccccc1	9.64% (inactive)
CC(C)(C)NC(=O)NC(=O)COC(=O)Cc1ccc(Cl)cc1Cl	2.66% (inactive)
O=C(NCc1csc(-c2cccs2)n1)C1CC1	49.8% (active)
COc1ccc(/C=C/C2=CC(C)(C)NC(=S)N2)c(OC)c1	5.95% (inactive)
O=C1NC(=Nc2ccc(Cl)cc2)SC1Cc1cccc(Cl)c1Cl (centres undefined)	-3.08% (inactive)
CCN(CC)C(=O)CSc1nnc(-c2cccc(OC)c2)o1	41% (active)
COc1ccc(C(=O)CCC(=O)Nc2cccnc2)c(OC)c1	-5.23% (inactive)
CC(C)CNC(=O)C(=O)Nc1ccc(N(C)C)cc1	38.6% (active)
COC(=O)c1scc(C)c1NC(=O)CSc1ccc(Cl)cc1	-0.926% (inactive)
CN(C(=O)CN1C(=O)/C(=C/c2ccc(Cl)cc2)SC1=S)C1CCS(=O)(=O)C1 (centres undefined)	-10.5% (inactive)
COc1cc(NC(=O)CN2C(=O)NC(C)(c3ccc(OC(F)F)cc3)C2=O)cc(OC)c1OC (centres undefined)	-2.19% (inactive)
COc1ccc2c(c1OC)C(=O)OC2Nc1nc(-c2ccccc2)cs1 (centres undefined)	38.5% (active)
Cc1ccc(N2C(=O)C3C4C=CC(CC4)C3C2=O)cc1Br (centres undefined)	0.748% (inactive)
CCC(C)(C)NC(=O)CN(Cc1cccs1)C(=O)CNS(=O)(=O)c1ccc(F)cc1	1.08% (inactive)

SMILES	max response
Cc1cc(/C=N/NC(=O)c2cccnc2)c(C)n1CC(C)C	42.1% (active)
Cc1coc2c(O)cc3c(c12)OC1(N2CCCCC2)C(=O)NCCCC31 (centres undefined)	-0.492% (inactive)
Cc1sc2nc(SCCO)n(-c3ccccc3)c(=O)c2c1C	1.18% (inactive)
COc1ccc(C(=O)COC(=O)CNC(=O)c2cccs2)cc1Br	-4.46% (inactive)
COC(=O)C1=C(Nc2ccc(C)cc2)C=C(C)C(C(=O)OC)C1c1ccc(F)cc1 (centres undefined)	10.3% (inactive)
O=C(Nc1ccccc1)Nc1ccccc1C(=O)NCc1ccco1	12.3% (active)
Cc1nnc(SC(C)C(=O)Nc2ccc(S(=O)(=O)NC3CCCCC3)cc2)s1 (centres undefined)	-4.95% (inactive)
CCOC(=O)c1cnc(Nc2nc3ccccc3o2)nc1CSC(=S)N1CCCCC1	10.5% (inactive)
CC(C)OCCCNC(=O)CN1C(=O)/C(=C/c2ccccc2F)Oc2ccccc21	-1.24% (inactive)
Nc1cccc(CCc2nc3ccccc3[nH]2)c1	24% (active)
O=C(Nc1ccn(Cc2ccccc2)n1)c1n[nH]c([N+](=O)[O-])c1Cl	47.7% (active)
NS(=O)(=O)c1ccc(NC(=O)COC(=O)CCc2c[nH]c3ccccc23)cc1	-3.16% (inactive)
O=C(NCC1CC1)C1(C(F)(F)F)C/C(=C\CCO)CCCO1 (centres undefined)	-3.88% (inactive)
COc1ccc(CNC(=O)C(=O)NCC2OCCN2C(=O)c2ccc(OC)cc2)cc1 (centres undefined)	-1.12% (inactive)
Cn1c(=O)[nH]c(=O)c2c1nc(Br)n2CCCCSc1nc2ccccc2o1	-4.25% (inactive)
O=C(CCc1ccccc1)NNC(=O)c1ccc(Br)cc1	5.92% (inactive)
COc1ccc(-c2nc3c(c(SCC(=O)Nc4ccc(C(=O)O)cc4)n2)Cc2ccccc2O3)cc1	12.1% (inactive)
O=C(CCC1CCCN(Cc2ccc(O)c(Cl)c2)C1)NCc1ccccc1F (centres undefined)	-1.08% (inactive)
CC(=O)C1=C(O)C(=O)N(c2ccc(S(N)(=O)=O)cc2)C1c1ccccc1F (centres undefined)	-0.999% (inactive)
Cn1c(=O)c(=O)n(C)c2cc(S(=O)(=O)CCC(=O)N3CCCCC3)ccc21	-2.58% (inactive)

SMILES	max response
O=C(Nc1cccc(Cl)c1)OCc1ccccn1	26.4% (inactive)
CCOC(=O)c1ccc(NC(=S)Nc2cc(C)cc(C)n2)cc1	-2.45% (inactive)
O=C1Nc2ccccc2C12Nc1ccccc1S2 (centres undefined)	33.2% (active)
CSc1ccccc1OCc1cc(C(=O)N(C)CCc2c(C)n[nH]c2C)no1	15.1% (inactive)
O=c1c2ccccc2nc(N/N=C/c2ccccc2)n1O	11.3% (inactive)
CCCn1nnc2sc3c(c2c1=O)CCC(C)C3 (centres undefined)	35.5% (active)
CCn1c(SCC(=O)NC2CC2)nnc1-c1ccccn1	7.07% (inactive)
CCC1=Nc2cc(C(=O)NCCN3CCCC3)ccc2Sc2ccc(C)cc21	14.2% (inactive)
N#Cc1c(NC(=O)C2CC(Cl)=CCC2C(=O)O)sc2c1CCCCC2 (centres undefined)	-1.59% (inactive)
S=C(Nc1ccc(Br)cc1Cl)NC1CCN(Cc2ccccc2)CC1	-4.37% (inactive)
Cc1ccc(N=Nc2c(C)[nH]n(-c3ccccc3)c2=O)cc1	7.15% (inactive)
COc1cccc(NC(C)=[N+](C)CCNS(=O)(=O)c2ccc(Cl)cc2)c1	43.4% (active)
Cc1cc(C)nc(N/N=C/c2ccncc2)n1	0.636% (inactive)
Cc1cccc(C)c1NC(=O)C(Cl)C(=O)c1ccccc1 (centres undefined)	-3.97% (inactive)
N#Cc1ccc(/C=C2\CCn3c2nc2cc(C(=O)O)ccc2c3=O)cc1	-2.31% (inactive)
COC(=O)c1nc(NC(=O)c2ccccc2)n[nH]1	-3.23% (inactive)
Cc1ccc(C)c(NC(=O)C2Cc3ccccc3CN2C(=O)OCc2ccccc2)c1 (centres undefined)	-3.28% (inactive)
CN1C2C=C(N(C(=O)c3ccc(Cl)cc3)c3ccccc3)CC1CC2 (centres undefined)	-2.76% (inactive)
O=C(CN1CCN(S(=O)(=O)c2ccc(Cl)s2)CC1)NCc1ccc(Cl)cc1	30.7% (active)
